Where “and” joins values, the source holds several entries; their conditions need not be identical. Identical values can stand only once. Out of some 2,000 compounds screened, about 100 (5%) were called active. No stated cut-off is given here; in the data, active means z-score above about 2; inactive means the rest. For the sample, actives were picked, then their nearest neighbours and some compounds at random.

This test can be described thus: modulators of mitochondrial supercomplex assembly, cell-based, luminescence, Hoechst nuclei count (AID 1645838).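 On all read-outs here: control cybrid cells.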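 On z-score: higher means more mitochondrial supercomplex formation.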 Conditions: Cells, luminescence/Hoechst cell count ratio, supercomplex reporter; for z-score: stronger effect = higher value; for cell count: measured here: cell number, Hoechst nuclei count; for outcome: library stock 10 mM.
Setting [1] is: library stock concentration (final well concentration not given) 46 uM.
The mark [2] stands for this setting: library stock concentration (final well concentration not given) 278 uM.
Setting [3] is: library stock concentration (final well concentration not given) 1.67 mM.
The mark [4] stands for this setting: library stock concentration (final well concentration not given) 10 mM.
Setting [5] is: library stock concentration (final well concentration not given) 80 uM.
[6] abbreviates: library stock concentration (final well concentration not given) 400 uM.
[7] abbreviates: library stock concentration (final well concentration not given) 2 mM.

As to `NC(=O)C(c1ccccc1)(c1ccc(F)cc1)c1ccc(F)cc1`, the z-score is -0.117 (inactive) under setting [1], 0.34 (inactive) under setting [2], -0.0437 (inactive) under setting [3] and 0.799 (inactive) under setting [4]. Further, the cell count under setting [1] was 6820, the cell count under setting [2] is 6540, the cell count under setting [3] came out at 6770 and the cell count under setting [4] was 6720.
`O=C1C(Nc2ccccc2)=CC(=O)c2ncccc21`: the z-score is 0.666 (inactive) and the cell count came out at 3000.
Take `O=C(NNS(=O)(=O)c1ccccc1C(F)(F)F)c1cc2cc(Cl)ccc2o1`: the z-score was -0.12 (inactive) under setting [1], -0.121 (inactive) under setting [2], -0.307 (inactive) under setting [3] and -0.0108 (inactive) under setting [4]. Besides, the cell count under setting [1] was 7080, the cell count under setting [2] came out at 6790, the cell count under setting [3] was determined as 7310 and the cell count under setting [4] worked out at 6850.
With `CC=C(C)C(=O)OC1C(C)=C[C@]23C(=O)C(C=C(CO)C(O)[C@]12O)C1C(CC3C)C1(C)C` (stereo not given in full), the z-score under setting [1] was 1.37 (inactive), the z-score under setting [2] was 1.94 (inactive), the z-score under setting [3] is 1.83 (inactive) and the z-score under setting [4] is 1.83 (inactive). The cell count under setting [1] amounted to 6280, the cell count under setting [2] came to 6170, the cell count under setting [3] came to 6240 and the cell count under setting [4] was found to be 5670.
In the case of `CCCCCCCCCCCCCCCC(=O)NC[C@@H](C)O`, the z-score is -0.297 (inactive) and the cell count came out at 5690.
As to `CCCCC/C=C\C=C1\C(=O)CC[C@@H]1C/C=C\CCCC(=O)O`, the z-score is -0.163 (inactive) and the cell count amounted to 5580.
For the molecule `COc1ccc(C(=O)O)cc1`, the z-score by setting is: under setting [5], -0.451 (inactive); under setting [6], -0.128 (inactive); under setting [7], -0.287 (inactive); under setting [4], -0.368 (inactive). For the same molecule, the cell count came out at 6090 under setting [5], 5780 under setting [6], 5670 under setting [7] and 5840 under setting [4].
On to `COc1ccc(C(=O)CC2(O)C(=O)Nc3c(Cl)ccc(Cl)c32)cc1` (stereo not given), for which the outcome was “inactive; censored for cell count”. Further, under setting [1], the z-score is -0.53 (inactive) and the cell count was 7260. Further, under setting [2], the z-score was 0.329 (inactive) and the cell count worked out at 5870. Also, under setting [3], the z-score was 3.41 (active) and the cell count stood at 2920.
As for `COc1ccc(C(=O)C(=O)c2ccc(OC)cc2)cc1`, the z-score under setting [5] was -0.606 (inactive), the z-score under setting [6] was -0.661 (inactive), the z-score under setting [7] is -0.561 (inactive) and the z-score under setting [4] is -0.758 (inactive). Besides, the cell count is 5520 under setting [5], 5760 under setting [6], 5480 under setting [7] and 5880 under setting [4].
For `CCCCCCCCCCCCC(O)C(=O)O` (stereo not given), the z-score was -0.554 (inactive) and the cell count came out at 5820.
For `CCCCC[C@@H](O)/C=C/[C@@H]1[C@@H](C/C=C\CCCC(=O)O)[C@@H](O)C[C@H]1O` the same measures were -0.443 (inactive) and 5100.
For the molecule `CCCCC[C@H](O)CC[C@H]1[C@H](O)CC(=O)[C@@H]1CCCCCCC(=O)O`, the z-score was 0.391 (inactive) and the cell count was determined as 5410.
For `CCCCC[C@H](O)/C=C/[C@H]1C(=O)C=C[C@@H]1C/C=C\CCCC(=O)O` the same measures were -0.0566 (inactive) and 4900.
`NCCCCN(Cc1nc2ccccc2[nH]1)C1CCCc2cccnc21` (stereo not given): the z-score by setting is: under setting [5], -0.0283 (inactive); under setting [6], 0.157 (inactive); under setting [7], 0.36 (inactive); under setting [4], 2.01 (active). Also, the cell count by setting is: under setting [5], 5890; under setting [6], 5860; under setting [7], 5630; under setting [4], 3290.
As to `CCCCC[C@@](C)(O)/C=C/[C@@H]1[C@@H](C/C=C\CCCC(=O)OC)[C@@H](O)C[C@H]1O`, the z-score was -0.104 (inactive) and the cell count was 5030.
As to `CCCCC[C@H](O)/C=C/[C@@H]1c2cc(CCCCC(=O)O)n(-c3ccccc3)c2C[C@H]1O`, the z-score was -1.31 (inactive) and the cell count turned out to be 6120.
On to `COc1cc(OC)c(NC(=O)Nc2cc(C)on2)cc1Cl`, for which the z-score under setting [5] is -0.669 (inactive), the z-score under setting [6] is -0.368 (inactive), the z-score under setting [7] is -0.584 (inactive) and the z-score under setting [4] is -0.574 (inactive). Further, the cell count stood at 6520 under setting [5], 5740 under setting [6], 6660 under setting [7] and 5990 under setting [4].
As to `COc1cc2nccc(Oc3ccc(NC(=O)Nc4cc(C)on4)c(Cl)c3)c2cc1OC`, the outcome was “inactive; censored for cell count”. Moreover, under setting [5], the z-score is -0.536 (inactive) and -0.288 (inactive); the cell count was 4520 and 5260. Moreover, under setting [6], the z-score was -0.724 (inactive) and -0.129 (inactive); the cell count is 4890 and 4760. Besides, under setting [7], the z-score is -1.01 (inactive) and -0.967 (inactive); the cell count was 4710 and 4870. For the same molecule, under setting [4], the z-score is 5.93 (active) and the cell count is 1710.
For the molecule `COC(=O)C(CCSC)NC(=O)c1ccc(NCC(N)CS)cc1-c1ccccc1` (stereo not given), the z-score under setting [5] is -0.72 (inactive), the z-score under setting [6] is -0.795 (inactive), the z-score under setting [7] was -0.715 (inactive) and the z-score under setting [4] was -1.02 (inactive). Besides, the cell count reads like this: under setting [5], 6120; under setting [6], 6350; under setting [7], 6090; under setting [4], 5780.
For the molecule `COc1ccc2c(c1)CN(C)CCS2`, the z-score reads like this: under setting [5], -0.906 (inactive); under setting [6], -0.795 (inactive); under setting [7], -1.04 (inactive); under setting [4], -1.49 (inactive). Further, the cell count under setting [5] is 6210, the cell count under setting [6] stood at 6190, the cell count under setting [7] is 6290 and the cell count under setting [4] was found to be 6260.
For the molecule `CCCCC[C@H](O)/C=C/[C@H]1C(=O)C[C@H](O)[C@@H]1C/C=C\CCCC(=O)NC(CO)CO`, the z-score was 1.15 (inactive) and the cell count worked out at 4420.
For `CCCCC/C=C\C/C=C\C/C=C\C/C=C\CCCC(=O)NC[C@]1(C)CCC[C@]2(C)c3ccc(C(C)C)cc3CC[C@@H]12` the same measures were -0.12 (inactive) and 4820.
Regarding `CCC(C)(C)C(=O)OC1CC(C)C=C2C=CC(C)C(CCC3CC(O)CC(=O)O3)[C@H]21` (stereo not given in full), the z-score is -0.332 (inactive) under setting [5], -0.176 (inactive) under setting [6], -0.124 (inactive) under setting [7] and 3.34 (active) under setting [4]. Also, the cell count came to 6550 under setting [5], 6140 under setting [6], 6050 under setting [7] and 2650 under setting [4].
For the molecule `CCCCCCNC(=O)Nc1ccc(S(=O)(=O)Nc2ccc(CCNCC(O)COc3ccc(O)cc3)cc2)cc1` (stereo not given), the z-score is -0.212 (inactive) under setting [5], 0.0631 (inactive) under setting [6], -0.344 (inactive) under setting [7] and 0.114 (inactive) under setting [4]. For the same molecule, the cell count was found to be 5240 under setting [5], 4980 under setting [6], 5190 under setting [7] and 4950 under setting [4].
For the molecule `N#Cc1cccc(C#N)c1-c1nc2c3ccccc3c3cc(Cl)ccc3c2[nH]1`, the z-score runs as follows: under setting [1], -0.238 (inactive); under setting [2], -0.156 (inactive); under setting [3], -0.196 (inactive); under setting [4], 0.519 (inactive). Besides, the cell count runs as follows: under setting [1], 6980; under setting [2], 6500; under setting [3], 7350; under setting [4], 6120.
As to `CCOc1ccc(-n2c(C(C)N(Cc3cccnc3)C(=O)Cc3ccc(F)c(C(F)(F)F)c3)nc3ncccc3c2=O)cc1` (stereo not given), the z-score is -0.219 (inactive) under setting [5], -0.0969 (inactive) under setting [6], 0.0541 (inactive) under setting [7] and -0.0286 (inactive) under setting [4]. Further, the cell count under setting [5] amounted to 5590, the cell count under setting [6] was found to be 5490, the cell count under setting [7] was 5970 and the cell count under setting [4] is 4780.
In the case of `COc1ccccc1Oc1ccc(N(Cc2cccnc2)S(=O)(=O)CC(F)(F)F)cc1`, the z-score reads like this: under setting [1], 0.268 (inactive); under setting [2], -0.0606 (inactive); under setting [3], 2 (active); under setting [4], 0.543 (inactive). Also, the cell count under setting [1] was determined as 6460, the cell count under setting [2] is 6750, the cell count under setting [3] was determined as 6250 and the cell count under setting [4] amounted to 5860.
With `CCOc1ccc(-n2c(C(C)N(Cc3cccnc3)C(=O)Cc3ccc(OC(F)(F)F)cc3)nc3ncccc3c2=O)cc1` (stereo not given), the z-score runs as follows: under setting [5], 0.00539 (inactive); under setting [6], 0.51 (inactive); under setting [7], -0.332 (inactive); under setting [4], -0.306 (inactive). Also, the cell count under setting [5] was found to be 4950, the cell count under setting [6] amounted to 4820, the cell count under setting [7] amounted to 4910 and the cell count under setting [4] was 4660.
For the molecule `CCCCCCCCCCCCCCCCC/C=C/C(=O)O`, the z-score was 0.212 (inactive) and the cell count came to 4980.
As for `Cc1nc(Nc2ncc(C(=O)Nc3c(C)cccc3Cl)s2)cc(N2CCN(CCO)CC2)n1`, the outcome is “inactive; censored for cell count”. Moreover, under setting [1], the z-score was -0.0819 (inactive) and the cell count is 4850. Also, under setting [5], the z-score was 3.96 (active) and the cell count stood at 2250. Also, under setting [2], the z-score is 0.412 (inactive) and the cell count was 4290. Further, under setting [6], the z-score was 5.15 (active) and the cell count was 1990. Further, under setting [3], the z-score was 3.64 (active) and the cell count is 2120. Under setting [7], the z-score is 6.64 (active) and the cell count came to 1770. Under setting [4], the z-score is 3.97 (active) and the cell count came to 1700.

The values above are taken from PubChem BioAssay AID1645838 (ICCB-Longwood Screening Facility, Harvard Medical School, 2021).
